Assay outcomes (PubChem BioAssay)
CRFBP-R2 block = antagonists of CRF-BP/CRF-R2 complex, primary screen, cell-based, HEK293, calcium dye fluorescence, uHTS. AID 588475, 2011. CRF-induced calcium fluorescence. inhibition, % at 11.8 µM. 0.59% of 350,000 active;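 active = inhibition of the ligand-induced calcium signal above about 50% at the single tested concentration, limit read from the data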
MEKK3 PB1 HTS = modulators of MEKK3-MEK5 PB1 binding, primary screen, biochemical, wildtype MEKK3, multiplex bead flow cytometry, Alexa488-MEK5; Mitogen-activated protein kinase kinase kinase 3 (Homo sapiens), Q99759; bead-based flow cytometry, Alexa488-MEK5 binding to MEKK3; actives lie on both sides; 0 = blocked by unlabeled MEK5, 100 = vehicle; binding response (% of control), % at 10 µM; 1.4% of 290,000 active;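 active = binding response more than 3 SD above or below the average of its plate-row segment, actives on both sides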;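 also: Alexa488 bead fluorescence after subtracting the streptavidin-only scavenger bead signal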
CRFR2-BP ag = agonists of CRF-BP/CRF-R2 complex, primary screen, cell-based, HEK293, calcium dye fluorescence, uHTS. calcium dye fluorescence (FLIPR); percent of saturating CRF peptide response. activation, % at 13.2 µM. 0.46% of 350,000 active;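 active = activation of at least 50%, plus an integration ratio under a set limit after plate pattern correction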;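 also: plate controls were neutral control wells without compound for no effect and CRF at EC100 for full effect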
MEKK2wt PB1 HTS = modulators of MEK5 binding to wildtype MEKK2, primary screen, biochemical, multiplex bead flow cytometry, Alexa488-MEK5. Mitogen-activated protein kinase kinase kinase 2 (Homo sapiens), Q9Y2U5. Alexa488-MEK5 binding to MEKK2 WT; actives lie on both sides. binding response (% of control), % at 10 µM. 1.1% of 290,000 active; in the data active = binding response below about 67% or above about 130%
MEKK2 mut-MEK5 = MEK5 binding signal on mutant MEKK2 PB1, primary screen, biochemical, multiplex bead flow cytometry, Alexa488-MEK5. AID 1530, 2009. 0.35% of 290,000 active. percent response, % at 10 µM. Alexa488-MEK5 binding to MEKK2 mutant; in the data active = percent response above about 24%, passing the limit was not always enough
ABCB6 inh MLPCN = ABCB6 transporter inhibitors, primary screen, K562-ABCB6 cells, flow cytometry, MLPCN library; ATP-binding cassette sub-family B member 6 (Homo sapiens), Q9NP58; K562-ABCB6 porphyrin accumulation, 1 h; active compounds read low; fluorescence ratio to DMSO, % at 10 µM; 0.19% of 360,000 active;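 active = fluorescence ratio to DMSO below 75%, the collection mean minus 3 SD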;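 also: signal is porphyrin accumulated inside mitochondria; 100% equals median channel fluorescence of DMSO control wells; lower ratio means ABCB6 inhibition with less porphyrin fluorescence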
Target sequence (Q9NP58 whole entry, looked up): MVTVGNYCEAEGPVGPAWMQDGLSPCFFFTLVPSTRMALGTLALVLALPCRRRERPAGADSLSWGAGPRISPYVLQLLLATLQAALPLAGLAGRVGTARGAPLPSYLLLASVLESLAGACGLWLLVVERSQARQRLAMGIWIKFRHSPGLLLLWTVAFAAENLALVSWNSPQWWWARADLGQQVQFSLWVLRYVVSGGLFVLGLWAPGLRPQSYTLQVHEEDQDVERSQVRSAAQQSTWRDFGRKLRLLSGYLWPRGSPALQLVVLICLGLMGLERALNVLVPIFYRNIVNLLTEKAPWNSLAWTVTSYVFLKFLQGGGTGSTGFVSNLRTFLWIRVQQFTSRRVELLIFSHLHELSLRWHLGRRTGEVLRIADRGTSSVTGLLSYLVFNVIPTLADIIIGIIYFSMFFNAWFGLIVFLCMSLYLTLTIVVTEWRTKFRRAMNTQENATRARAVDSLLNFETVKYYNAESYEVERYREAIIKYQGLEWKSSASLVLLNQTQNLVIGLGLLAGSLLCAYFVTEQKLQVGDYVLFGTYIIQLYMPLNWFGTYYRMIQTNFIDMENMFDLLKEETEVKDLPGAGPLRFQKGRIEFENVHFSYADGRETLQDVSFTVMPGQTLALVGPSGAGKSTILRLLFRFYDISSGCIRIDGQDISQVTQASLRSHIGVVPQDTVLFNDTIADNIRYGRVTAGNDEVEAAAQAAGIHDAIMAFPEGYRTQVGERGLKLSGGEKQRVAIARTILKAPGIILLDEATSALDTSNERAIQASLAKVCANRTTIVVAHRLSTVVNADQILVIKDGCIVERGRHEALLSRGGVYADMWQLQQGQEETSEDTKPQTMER
MEKK2wt confirm = modulators of MEK5 binding to wildtype MEKK2, confirmation, biochemical, single concentration, multiplex bead flow cytometry. shares compounds with MEKK3 PB1 HTS. Alexa488-MEK5 binding to MEKK2 WT; actives lie on both sides. binding response (% of control), % at 10 µM. 2.4% of 5,900 active. AID 1892, 2009; in the data active = binding response below about 16% or above about 210%; inactive = in between
MEKK2mut-MEK5 = mutant MEKK2 PB1-MEK5 binding signal retest – biochemical, single concentration, multiplex bead flow cytometry, confirmation. shares compounds with MEKK3 PB1 HTS. Alexa488-MEK5 binding to MEKK2 mutant. percent response, % at 10 µM. 2% of 5,900 active. AID 1893, 2009; in the data active = percent response mostly above about 71%, no sharp cut-off; inactive = mostly below about 38%;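 also: higher means compound restores mutant binding toward wildtype level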
MEKK3 confirm = MEKK3 wild-type PB1 binding to MEK5, inhibitors, confirmation, biochemical, bead multiplex flow cytometry, single concentration, wildtype; 1.8% of 5,900 active; Alexa488-MEK5 binding to MEKK3; active compounds read low; AID 1894, 2009; binding response (% of control), % at 10 µM; shares compounds with MEKK3 PB1 HTS;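 active = binding response below 72% of control, or above a set upper limit, though filed actives all read lower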;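 also: 100% = DMSO only wells and 0% = binding blocked by excess unlabeled MEK5; lower values mean stronger disruption of MEK5 binding to MEKK3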
* hit, by the source's call; [ ] = remark or other dose. Sampled rows, rich in hits. Any-hit rate of the full collection: about 2.9%.

For CCc1ccc2c(c1)NC(=O)C2(C)Cc1ccc(Cl)s1 (stereo not drawn) the results were ABCB6 inh MLPCN 97.0.
Screening CC(=O)N1CC=C2C(C#N)=C(N)C(C#N)(C#N)C(CCc3ccccc3)C2C1 (stereo not drawn) returned CRFBP-R2 block -1.5, MEKK3 PB1 HTS 103.0, CRFR2-BP ag -0.9, MEKK2wt PB1 HTS 105.0, MEKK2 mut-MEK5 2.0 and ABCB6 inh MLPCN 104.0.
Screening COc1ccc(OCC(=O)Nc2ccccc2OC(F)F)cc1 returned CRFBP-R2 block 1.5, MEKK3 PB1 HTS 122.0*, CRFR2-BP ag -2.3, MEKK2wt PB1 HTS 123.0, MEKK2 mut-MEK5 19.0, ABCB6 inh MLPCN 91.0, MEKK2wt confirm 99.0, MEKK2mut-MEK5 -2.0 and MEKK3 confirm 97.0.
Cc1cc(-c2nc3cc(F)ccc3s2)ccc1N was read as CRFBP-R2 block 15.5, CRFR2-BP ag -0.2 and ABCB6 inh MLPCN 94.0.
For S=c1[nH]nc(-c2cccnc2)n1-c1ccccc1 the results were CRFBP-R2 block 2.4, MEKK3 PB1 HTS 80.0*[inhibitor], CRFR2-BP ag -1.8, MEKK2wt PB1 HTS 101.0, MEKK2 mut-MEK5 2.0, ABCB6 inh MLPCN 100.0, MEKK2wt confirm 98.0, MEKK2mut-MEK5 -4.0 and MEKK3 confirm 105.0.
`CC(C)CN(C(=O)COC(=O)C12CC3CC(CC(C3)C1)C2)c1c(N)n(Cc2ccccc2)c(=O)[nH]c1=O` gave CRFBP-R2 block -8.5, CRFR2-BP ag 0.5 and ABCB6 inh MLPCN 98.0.
Screening O=C(O)c1cccnc1SC1CC(=O)N(c2ccccc2)C1=O (stereo not drawn) returned CRFBP-R2 block 2.8, MEKK3 PB1 HTS 128.0*, CRFR2-BP ag 0.1, MEKK2wt PB1 HTS 117.0, MEKK2 mut-MEK5 33.0, ABCB6 inh MLPCN 98.0, MEKK2wt confirm 95.0, MEKK2mut-MEK5 -7.0 and MEKK3 confirm 96.0.
`CCc1ccc(Nc2n[n+](-c3ccccc3)c(-c3ccc(OC)c(Br)c3)s2)cc1` gave CRFBP-R2 block 5.8, MEKK3 PB1 HTS 109.0, CRFR2-BP ag 4.0, MEKK2wt PB1 HTS 207.0*, MEKK2 mut-MEK5 41.0*, ABCB6 inh MLPCN 105.0, MEKK2wt confirm 206.0, MEKK2mut-MEK5 73.0* and MEKK3 confirm 113.0.
`O=C(NCc1cccnc1)c1ccccc1NS(=O)(=O)c1ccc(Br)cc1` gave CRFBP-R2 block 1.6, CRFR2-BP ag 1.2 and ABCB6 inh MLPCN 93.0.
`CCn1c(C)nc2cc(C(=O)NNC(=S)Nc3ccc(Cl)cc3)ccc21` gave CRFBP-R2 block -4.3, MEKK3 PB1 HTS 25.0*[inhibitor], CRFR2-BP ag -0.9, MEKK2wt PB1 HTS 19.0*[inhibitor], MEKK2 mut-MEK5 -13.0, ABCB6 inh MLPCN 98.0, MEKK2wt confirm 97.0, MEKK2mut-MEK5 5.0 and MEKK3 confirm 101.0.
`COc1ccc(CCNC(=O)CSc2cc(=O)[nH]c(N)n2)cc1OC` gave CRFBP-R2 block 3.8, MEKK3 PB1 HTS 105.0, CRFR2-BP ag 1.7, MEKK2wt PB1 HTS 105.0, MEKK2 mut-MEK5 4.0 and ABCB6 inh MLPCN 97.0.
COc1ccc(NC(=O)CCN2C(=O)C3CC=CCC3C2=O)cc1S(=O)(=O)N1CCCCC1 (stereo not drawn) was read as CRFBP-R2 block 12.9, CRFR2-BP ag -1.7 and ABCB6 inh MLPCN 100.0.
Screening COc1ccc(OC)c(NC(=O)CSc2nnnn2-c2ccc3c(c2)OCO3)c1 returned CRFBP-R2 block 11.8, MEKK3 PB1 HTS 128.0*, CRFR2-BP ag 1.1, MEKK2wt PB1 HTS 116.0, MEKK2 mut-MEK5 12.0, ABCB6 inh MLPCN 105.0, MEKK2wt confirm 98.0, MEKK2mut-MEK5 -2.0 and MEKK3 confirm 96.0.
Cc1cccc(OCc2nnc(SCC(=O)NCCc3ccccc3)o2)c1 was read as CRFBP-R2 block 9.6, MEKK3 PB1 HTS 90.0, CRFR2-BP ag -0.1, MEKK2wt PB1 HTS -7.0*[inhibitor], MEKK2 mut-MEK5 -35.0, ABCB6 inh MLPCN 93.0, MEKK2wt confirm 104.0, MEKK2mut-MEK5 -1.0 and MEKK3 confirm 103.0.
For CCCS(=O)(=O)NC(=O)C1(C)CCN(C(=O)c2ccc(C(=O)OC)cc2)C1 (stereo not drawn) the results were ABCB6 inh MLPCN 92.0.
For CC1CN(Cc2cn(C)nc2-c2ccc(Oc3ccccc3)cc2)CCN1C (stereo not drawn) the results were CRFBP-R2 block -14.8, MEKK3 PB1 HTS 112.0, CRFR2-BP ag -0.1, MEKK2wt PB1 HTS 172.0*, MEKK2 mut-MEK5 49.0, ABCB6 inh MLPCN 96.0, MEKK2wt confirm 109.0, MEKK2mut-MEK5 0.0 and MEKK3 confirm 98.0.
Screening CC(C)c1ccc(/C=C/C(=O)Nc2ccc(CN3CCOCC3)cc2)cc1 returned CRFBP-R2 block -10.9, MEKK3 PB1 HTS 93.0, CRFR2-BP ag 8.0, MEKK2wt PB1 HTS 95.0, MEKK2 mut-MEK5 -17.0 and ABCB6 inh MLPCN 99.0.
`N#C/C(=C/C1=C(N2CCOCC2)C(=C/c2cccc([N+](=O)[O-])c2)/CC1)C(=O)Nc1ccccc1F` gave CRFBP-R2 block -26.3, CRFR2-BP ag 3.0 and ABCB6 inh MLPCN 745.0.
Screening CCn1c(/C=C/N(C(C)=O)c2ccccc2)[n+](CC)c2ccc(Cl)cc21 returned CRFBP-R2 block 5.8, MEKK3 PB1 HTS 109.0, CRFR2-BP ag 0.7, MEKK2wt PB1 HTS 104.0, MEKK2 mut-MEK5 -1.0 and ABCB6 inh MLPCN 108.0.
